Compounds without any hit were thinned out: in the full panel of roughly 83,000, 20% have a hit.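 Values shown are percent growth following 48 h exposure of cells in 96-well plates to a single concentration of compound; below 10 was considered active.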 Calls of active or inactive are those of the source.
Legend:
Assay in all cases: NCI-60 one-dose screen, 48 h (100 = growth as untreated, 0 = no growth, -100 = all killed)
Details in all cases: 10 µM unless noted
[1] = tested on: T-47D breast
[2] = tested on: BT-549 breast
[3] = tested on: MDA-MB-435 melanoma
[4] = tested on: SW-620 colon
[5] = tested on: MCF7 breast
[6] = tested on: HCT-116 colon
[7] = tested on: HCC-2998 colon
[8] = tested on: KM12 colon

Measured: growth

C=C(C)[C@@H]1CC[C@]2(CN)CC[C@]3(C)[C@H](CC[C@@H]4[C@@]5(C)CCC(=O)NC(C)(C)[C@@H]5CC[C@]43C)[C@@H]12
inactive: [1] 53.9% | [2] 80.8% | [3] 92.7% | [4] 75.9% | [5] 41.5% | [6] 11.7% | [7] 97.7% | [8] 81%

NC(Cc1ccc(O)cc1)C(=O)N/N=C/c1ccccc1O (stereo not given)
inactive: [1] 98.1% | [2] 95.4% | [3] 108% | [4] 107% | [5] 96.2% | [6] 97.2% | [7] 100% | [8] 97.6%

COc1cc(/C=N/NC(=S)NNC(=S)NC2CCCCC2)cc(OC)c1OC
inactive: [1] 69.9% | [2] 105% | [3] 98.8% | [4] 104% | [5] 92.4% | [6] 104% | [7] 112% | [8] 95.1%

CC(C)/C=C/CC[C@](C)(O)[C@H]1CC[C@]2(C)[C@@H]1CC[C@@H]1[C@@]3(C)C/C(=C/c4cccc(C(F)(F)F)c4)C(=O)C(C)(C)[C@@H]3CC[C@]12C
inactive: [1] 73.8% | [2] 95.9% | [3] 99.3% | [4] 93.3% | [5] 82% | [6] 76% | [7] 104% | [8] 99.8%

CC1=NN(c2ccc(S(=O)(=O)O)cc2Cl)C(=O)C1
inactive: [1] 97.8% | [2] 116% | [3] 107% | [4] 107% | [5] 94.4% | [6] 93% | [7] 83.1% | [8] 137%

COc1ccc2nc(-c3cc(-c4cc(OC)c(OC)c(OC)c4)n[nH]3)[nH]c2c1
inactive: [4] 21% | [6] 12.7% | [7] 49.6%
active: [1] -31.2% | [2] 3.56% | [3] -25.4% | [5] -6.38% | [8] -30%

CC1(C)NC2=C(C(Nc3cccnc3)N1)C(c1ccc([N+](=O)[O-])cc1)C(C(=O)c1ccc(N=[N+]=[N-])cc1)O2 (stereo not given)
inactive: [1] 102% | [2] 99.7% | [3] 105% | [4] 104% | [5] 97.5% | [6] 104% | [7] 110% | [8] 105%

NC(N)=N/N=C/c1ccc(-c2ccc(-c3ccc(Cl)cn3)s2)cc1
inactive: [1] 91.2% | [2] 98.8% | [3] 98.5% | [5] 42.8% | [6] 50.2% | [7] 98.4% | [8] 14.8%
active: [4] 2.46%

Cc1ccsc1-c1ccc2c(c1)COC2(CCCN(C)C)c1ccc(F)cc1 (stereo not given)
inactive: [1] 48.7% | [2] 81.9% | [3] 17.1% | [4] 54.3% | [5] 22.7% | [6] 23.3% | [8] 42.6%
active: [7] -48.4%

CC(=O)O[C@H]1CC[C@@]2(C)[C@@H](CC[C@@H]3[C@@H]2CC(=O)[C@@]2(C)[C@H]3C[C@@H](C3CCCC3=O)[C@@H]2C(C)=O)C1 (stereo not given in full)
inactive: [1] 91.1% | [2] 103% | [3] 118% | [4] 111% | [5] 98.2% | [6] 90.1% | [7] 107% | [8] 106%

NC1=C(C/C(N)=N\O)C(c2ccccc2Cl)c2c(ccc3ccccc23)O1 (stereo not given)
inactive: [1] 84.8% | [2] 89.3% | [4] 63.1% | [5] 68.5% | [6] 83.8% | [7] 97.1% | [8] 67.5%
active: [3] 3.52%

COc1cc2[nH]c(C(=O)c3cc(OC)c(OC)c(OC)c3)c(N)c2cc1C#CCO
active: [3] -27.1%
inactive: [1] 56% | [2] 54% | [4] 16.9% | [5] 10.1% | [6] 10% | [7] 13.5% | [8] 10.8%

COc1cccc(-c2nn(-c3ccccc3)cc2-c2ccnc(NCCCNS(=O)(=O)c3cccc(F)c3)c2)c1
active: [1] -1.01%
inactive: [2] 24.3% | [3] 22.4% | [4] 39.9% | [5] 16% | [6] 18.4% | [7] 11.7% | [8] 24.5%

C#CCn1c2c(c3ccccc31)C[C@]1(C)[C@H]3CC[C@@H]4[C@@H]5C(=CCC[C@H]5C(=C)C)CC[C@@]4(C)[C@]3(C)CC[C@H]1C2(C)C
inactive: [1] 106% | [2] 100% | [3] 102% | [4] 98.2% | [5] 95.7% | [6] 101% | [7] 102% | [8] 102%

COc1ccc(/C=C2\N=C(c3ccccc3)N(c3cc(OC)c(OC)cc3C(=O)N3N=C(C)CC3=O)C2=O)cc1
inactive: [1] 71.2% | [2] 90.1% | [3] 93.4% | [4] 108% | [5] 89.7% | [6] 89.6% | [7] 113% | [8] 91.1%

N#Cc1cnc2cc(OC[C@@H](O)CO)c(NC(=O)CC3CSSC3)cc2c1Nc1ccc(OCc2cccc(F)c2)c(Cl)c1
active: [1] -60.9% | [2] -71% | [3] -85.2% | [4] -74.8% | [5] -58.8% | [6] -60.5% | [7] -78.2% | [8] -79.6%

NC1=NN(c2ccccc2)C(=O)/C1=C/c1ccc(Cl)cc1
inactive: [1] 74.1% | [2] 104% | [3] 105% | [4] 101% | [5] 96.6% | [6] 100% | [7] 109% | [8] 103%

COc1cc2nc(Cl)nc(Nc3cccc(C(=O)/C=C/c4ccc(Br)cc4)c3)c2cc1OC
inactive: [1] 72.4% | [2] 79.7% | [3] 89.6% | [4] 15.1% | [5] 31.7% | [6] 15.8% | [7] 104% | [8] 78.1%

Cc1nn2c(-c3nc4cc(Cl)c(Cl)cc4[nH]3)c(-c3ccc(F)cc3)nc2s1
active: [1] -0.149% | [6] 2.83%
inactive: [2] 44.2% | [3] 26.6% | [4] 39.5% | [5] 40.1% | [7] 75.8% | [8] 39.3%

O=S(=O)(NCCNc1cc(-c2cn(-c3ccccc3)nc2-c2cccc(O)c2)ccn1)c1ccc(F)cc1
active: [1] 7.88% | [3] 2.49% | [7] -34.9%
inactive: [2] 32.2% | [4] 18.8% | [5] 10.7% | [6] 23.9% | [8] 11.3%

O=S(=O)(NCCNc1cc(-c2cn(-c3ccccc3)nc2-c2cccc(O)c2)ccn1)c1ccc(Cl)cc1
active: [7] -42.8%
inactive: [1] 14.4% | [2] 50.7% | [3] 23.3% | [4] 32.8% | [5] 14.9% | [6] 20.4% | [8] 19.4%

C[C@H]1OC(=O)/C=C/[C@@H](O)[C@@H](O)CCCCCCCC[C@@H]1O
inactive: [1] 59.9% | [2] 105% | [3] 106% | [4] 102% | [5] 101% | [6] 88.4% | [7] 102% | [8] 101%

CC(=O)Cc1nsc(NC(=O)c2ccoc2COc2ccccc2)n1
inactive: [1] 105% | [2] 94% | [3] 107% | [4] 105% | [5] 98.2% | [6] 98% | [7] 103% | [8] 100%

Cc1csc(-c2ccc3c(c2)COC3(CCCN(C)C)c2ccc(F)cc2)c1 (stereo not given)
inactive: [2] 76.6% | [4] 22.7% | [5] 17.1% | [8] 14.4%
active: [1] -37.5% | [3] -30.3% | [6] -26.7% | [7] -50.7%

COc1cnc2c(c1)C(=O)c1c-2n(CCCNCCN2CCOCC2)c(=O)c2cc([N+](=O)[O-])ccc12
active: [4] -55.2% | [5] 3.37% | [6] -60.4% | [7] -73.3% | [8] -38.1%
inactive: [1] 15.7% | [2] 13.4% | [3] 13.7%

CC1(C)c2ccccc2C(=O)C1(Br)Cc1ccccc1 (stereo not given)
inactive: [1] 60.6% | [2] 105% | [3] 61.3% | [4] 36.6% | [5] 81.3% | [6] 54.9% | [7] 78.4% | [8] 90.9%

Cc1cc2nc3c4cc(Cl)ccc4n(CCN(C)C)c3nc2cc1C
inactive: [1] 30.5% | [2] 53.6% | [8] 19.1%
active: [3] 1.97% | [4] -21.9% | [5] -37.9% | [6] -12.7% | [7] -23.7%

N#C/C(=C\c1ccc(-c2ccc(Br)cc2)o1)c1nc(-c2cccs2)cs1
inactive: [1] 40% | [2] 96.8% | [3] 101% | [4] 99.8% | [5] 28.9% | [6] 91% | [7] 91.8% | [8] 95.9%

CN1CCN(c2ccc3nc(-c4[nH]ncc4Nc4ncnc5[nH]ccc45)[nH]c3c2)CC1
active: [1] -3.09% | [2] -41.9% | [3] 0.107% | [4] 3.78% | [5] 3.28% | [6] 2.16% | [7] -23.2%
inactive: [8] 10.2%

N=C(N)c1ccc(S(N)(=O)=O)cc1
inactive: [1] 101% | [2] 94.2% | [3] 98.5% | [4] 105% | [5] 99.4% | [6] 93.9% | [7] 93.9% | [8] 106%

From PubChem BioAssay (NCI)
